C diff HTS: inhibitors of Clostridium difficile growth; Clostridium difficile clinical isolate growth, OD600, 24 h; hits give low values; growth activity, negative = inhibition, % at 16 µg/mL (by protocol); 0.25% of 86,000 active;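 active = mean growth activity at or below -80% and every replicate also at or below -80%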;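 note: 0% = DMSO wells and -100% = levofloxacin 16 µg/mL wells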
T cruzi growth-1: T. cruzi proliferation inhibition | T. cruzi beta-gal in NIH3T3, GalScreen luminescence, 90 h | inhibition, % at 8.34 µM | 5.9% of 77,000 active | AID 624255;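 active = mean inhibition above about 93%, with at least 55% of replicates each passing it, limit read from the data, passing the limit was not always enough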
Pf Dd2 growth: P. falciparum Dd2 growth inhibition; 2.3% of 94,000 active; activity change, % at 10 µM; SYBR Green, 72 h; hits give low values; in the data active = activity change below about -80%
T cruzi growth-2: inhibitors of T. cruzi proliferation; shares compounds with T cruzi growth-1; T. cruzi beta-gal in NIH3T3, GalScreen luminescence, 90 h; inhibition, % at 8.35 µM; 72% of 5,600 active;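 active = mean replicate inhibition above about 95% and at least 55% of replicates individually reaching it, limit read from the data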
T cruzi growth-3: inhibitors of T. cruzi proliferation; shares compounds with T cruzi growth-1; T. cruzi beta-gal in NIH3T3, GalScreen luminescence, 90 h; inhibition, % at 2.09 µM; 21% of 5,600 active; AID 651740;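 active = mean inhibition above about 95%, with at least 55% of replicates also reaching it, limit read from the data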;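 note: plate controls were neutral control median for no effect and positive control median for full effect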
NIH3T3 tox: NIH/3T3 (mouse) viability loss. AID 651742. 14% of 5,600 active. cytotoxicity (signal decrease), % at 8.35 µM. shares compounds with T cruzi growth-1. NIH/3T3 viability, CellTiter-Glo ATP luminescence, 90 h;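 active = mean signal decrease across replicates above about 35% based on untreated-well scatter, with enough replicates individually passing, limit read from the data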;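 note: 0% = median of neutral control wells and 100% = median of positive control wells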
3T3 cytotox 2: cytotoxicity in mouse NIH/3T3 fibroblasts | shares compounds with T cruzi growth-1 | NIH/3T3 viability, CellTiter-Glo ATP luminescence, 90 h | inhibition, % at 24.9 µM | 56% of 5,600 active;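 active = mean loss of cell viability signal at or above a set limit, and enough replicates individually reaching it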;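 note: 0% = median of neutral control wells and 100% = median of positive control wells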
Numbers without * were called inactive; ? = inconclusive; . = not tested or not shown. Rows were chosen to be rich in hits. Some 6.8% of all compounds tested hit in one or more screens of this group.

SMILES	C diff HTS	T cruzi growth-1	Pf Dd2 growth	T cruzi growth-2	T cruzi growth-3	NIH3T3 tox	3T3 cytotox 2
C[C@H](O)C#Cc1ccc([C@H]2[C@H](CO)N3CCCCN(C(=O)Nc4ccccc4)C[C@@H]23)cc1	-1	26	-53	.	.	.	.
O=C(NCC[C@@H]1CC[C@@H](NC(=O)C2CCOCC2)[C@H](CO)O1)Nc1ccc(Cl)cc1	-5	-18	9	.	.	.	.
C/C=C/c1ccc([C@@H]2[C@H](CO)N(C(=O)NCCC)[C@H]2CNC(=O)C2CC2)cc1	-3	21	-11	.	.	.	.
Cc1cc(C(=O)Nc2cccc3c2O[C@H](CN(C)Cc2ccc(C(=O)O)cc2)[C@@H](C)CN([C@H](C)CO)C3=O)n(C)n1	2	.	7	.	.	.	.
COc1cccc(S(=O)(=O)N2CCCCN3[C@H](CO)[C@H](c4ccc(-c5cncnc5)cc4)[C@H]3C2)c1	7	82	9	.	.	.	.
COc1ccc(-c2ccc3n(c2=O)C[C@H]2[C@H](CO)[C@@H](C(=O)N(C)C)N(CC4CCCC4)[C@@H]32)cc1	-6	6	.	.	.	.	.
O=C(Nc1cccc(F)c1)N1CCCCN2[C@@H](CO)[C@H](c3ccc(C#Cc4ccccc4)cc3)[C@@H]2C1	11	65	?	.	.	.	.
COc1ccc(NC(=O)N(C)C[C@@H]2Oc3cc(-c4ccc(C)cc4)ccc3S(=O)(=O)N([C@@H](C)CO)C[C@@H]2C)cc1	77	104*	-87*	115*	70	?	43*
C[C@@H]1CN([C@@H](C)CO)C(=O)c2cccc(NS(=O)(=O)c3cccs3)c2O[C@@H]1CN(C)Cc1ccc2c(c1)OCO2	.	-50	27	.	.	.	.
COC(=O)C[C@@H]1CC[C@@H]2[C@H](COc3ccc(NS(=O)(=O)c4ccc(C)cc4)cc3C(=O)N2C)O1	10	107*	-11	100*	11	8	-7
COCC#Cc1ccc2c(c1)O[C@@H](CN(C)CC1CCOCC1)[C@@H](C)CN([C@H](C)CO)S2(=O)=O	2	-28	-42	.	.	.	.
C[C@H](CO)N1C[C@H](C)[C@H](CN(C)C(=O)Nc2ccccc2)OCc2ccccc2-c2ccccc2C1=O	.	44	52	.	.	.	.
Cc1cccc(-c2ccc([C@H]3[C@H](CO)N4CCCCN(S(=O)(=O)c5cccs5)C[C@@H]34)cc2)c1	-1	115*	-8	108*	78	29	105*
Cc1ccc(S(=O)(=O)N(C)C[C@H]2OCCCC[C@@H](C)Oc3ccc(NS(=O)(=O)c4cccs4)cc3C(=O)N([C@H](C)CO)C[C@H]2C)cc1	.	?	-69	90	31	-29	-39
CN1c2ccc(-c3ccc(F)cc3)cc2[C@@H]2[C@@H](CCN2C(=O)Cc2cccnc2)[C@@H]1CO	1	?	-63	106*	62	-13	-6
C[C@H]1CN([C@@H](C)CO)C(=O)Cc2cc(NS(=O)(=O)c3ccc(Cl)cc3)ccc2O[C@@H]1CN(C)Cc1ccc(Oc2ccccc2)cc1	86	84	-13	.	.	.	.
COc1ccc(CN(C)C[C@@H]2OCCCC[C@@H](C)Oc3ccc(NC(=O)Nc4ccccc4)cc3C(=O)N([C@H](C)CO)C[C@H]2C)cc1	0	110*	-63	?	91	28	104*
COc1ccc(NC(=O)Nc2cccc3c2O[C@H](CN(C)C(=O)Nc2ccc4c(c2)OCO4)[C@@H](C)CN([C@@H](C)CO)C3=O)cc1	.	32	-11	.	.	.	.
C[C@@H]1CN([C@H](C)CO)C(=O)c2cc(C#Cc3ccccc3)cnc2O[C@@H]1CN(C)C(=O)c1ccccc1F	-9	-97	-59	.	.	.	.
C[C@H]1CN([C@@H](C)CO)C(=O)Cc2cc(NC(=O)C3CCCCC3)ccc2O[C@@H]1CN(C)CC1CC1	-2	-7	-21	.	.	.	.
COc1ccc(CN(C)C[C@H]2OCCCC[C@@H](C)Oc3ccc(NC(=O)Nc4ccccc4)cc3C(=O)N([C@H](C)CO)C[C@H]2C)cc1	2	115	-72	.	.	.	.
C[C@H]1CN([C@@H](C)CO)C(=O)c2cc(/C=C/c3ccccc3)cnc2O[C@@H]1CN(C)C(=O)C1CCCCC1	-11	99*	-88*	101*	61	9	?
CO[C@@H]1CN(C)C(=O)c2ccc(NS(=O)(=O)c3cccc(F)c3)cc2OC[C@@H](C)N(Cc2cc(F)ccc2F)C[C@@H]1C	.	.	-14	.	.	.	.
O=C(Nc1ccc2c(c1)[C@H]1C[C@H](CC(=O)N3CCOCC3)O[C@@H](CO)[C@H]1O2)C1CCOCC1	.	-8	12	.	.	.	.

Screens deposited in PubChem BioAssay by Broad Institute.
